The subject of this test is VDR:RXRa (NR concentration 270 nM, RXRa partner concentration 90 nM). The test is described as follows: PBM binding z-score (relative to random genomic background probes); higher = stronger binding; sequences stand for … in GC…GCGATTGACAGCGTAGAATGAAGG
On the procedure: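 Protein-binding microarray (Agilent 4x180K custom design, double-stranded 60-nt probes: 5' GC cap, 34-nt variable region, 24-nt constant primer region; full probe sequence given). Purified or IVT nuclear receptor:RXRα heterodimers (3:1 NR:RXRα, mostly 270:90 nM) or homodimers were incubated for 1 h in PBS with 2% milk and no ligand, then detected with Alexa488 antibodies. Fluorescence from o1-orientation probes (~5 replicates averaged) was converted to z-scores against 500 random hg19 background probes. Variable regions are seed direct-repeat (DR0–DR5) sites, all their single-nucleotide variants and half-site ablations.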
CCGCCTGGGGCAAAGGTTACCATACTCAGTACGA had a PBM binding z-score of 1.48.
CCTACTGGGCCACGATAGGTCATTGATTCAGTGA came in with a PBM binding z-score of 1.15.
CAGCCTAGGTCAGGGCCAGAATAGGAGGAACGTT returned a PBM binding z-score of 0.0945.
As to GCTGCTATGTCAACTGATGGTCAGCTAAAGCTCG, the PBM binding z-score was -0.38.
In turn, TAGCCTAGGTCAGATAGGGCCAGTATACGCTATA came in with a PBM binding z-score of 1.11.
With CCAGACAGGTGAGAATGTAACTCAGCCTCGATTA, the PBM binding z-score was -0.0872.
Next, TCTAGTTGGTCAAAGGTCACAAACTCGAAATGCG: 5.17; ACAGACAGGTGATGAAGGTAACTTAGGCTATCAT: 0.0593; CCTCGGAGGACAACGGGAGGTCAGAGCTGCCAGA: 1.91.
For the sequence ATATGTTGGTTAGCTGGGGTCATTCAGACTAGGC, the PBM binding z-score was determined as 5.16.
Sequence TTACCAAGGTGAGCTGAGGTCGTAGATCCAACTC came in with a PBM binding z-score of 3.45.
Consider ATACCAAGGTGATCGTGAGGTCGTTGACACTAAC, for which the PBM binding z-score worked out at 3.35.
Turning to ACTATTAGTTGCCTTAGGGCAACCGATACGACGC, the PBM binding z-score is -0.026.
In the case of CTCGAAAGGTCGCTTGAGGTGAGTATACGGATAA, the PBM binding z-score was 3.4.
In the case of CGAACTAGGTCATTGACAGGACAGCGAATAGTAA, the PBM binding z-score was 2.05.
Next, ATATTTAGGTTAAGGGTCATTCAGGTTGGTTCGC: 5.46.
For the sequence TCTTGTAGATCAACAGGATGTTAAGAAAGATCGA, the PBM binding z-score stood at 0.149.
CGTCAAAGTTCAACTACGGTAACGTAAAGCACGC showed a PBM binding z-score of 4.19.
As for CGAACTAGGTCATCCAGGACAGTGAGTACATTGA, the PBM binding z-score amounted to 5.02.
As for GATACAGGGTCAGCTATAGGCCAGAGTATGGAAA, the PBM binding z-score is 2.46.
Sequence ATCTCTGGGTAAAGTTCAGTGAAAGATCGATAGA yielded a PBM binding z-score of 1.64.
In turn, CCAGACAGGTGAGAAGGTAACTCAACCTCGATTA gave a PBM binding z-score of 0.0485.
CGTCCAAGGTCAGAGAGGTCGGTGAATGCCGAGT showed a PBM binding z-score of 6.24.
Take CCTACTGGGCCATGGTCATTGATCAGTCAAAGCA: the PBM binding z-score is -0.434.
Next, CCGACTTGGGCAAGGTTACCATAACGCACAGCCA: 0.176.
Consider TCATATATGTAAAGGTGAAAGTCGAACGATATGA, for which the PBM binding z-score stood at 1.17.
To CCTAGCAGGCAAATCTGGGTCACTCAAGGCTTGA belongs 0.335; to GCAGACAGGTGATACGCAGGTAACTCAGGGTGGC, -0.655; to CCGATTAGTTGACCATAAGGGCAACCGAAGCTCG, 0.252.
For ATCTCTAGGTAACAACTTCAGTGAAAGAGAGGAC, the PBM binding z-score came to 0.366.
Take CCTACAGGGCCAAAAAGGTCATTGATGCCGATAA: the PBM binding z-score came to 5.62.
Next, CCAGACAGGTCAGAAGGTAACTCAGCCTCGATTA: 1.44.
On to TAGCCTAGGTCATGCGGACCAGTATAGTGTCGGC, for which the PBM binding z-score worked out at 1.99.
Regarding CCGACAGGGGCAAGGTTACCATAACGCACAGCCA, the PBM binding z-score was 0.616.
On to GCTGCTAGGTCAGCTTGGTCAGCTAACGGGTACG, for which the PBM binding z-score is 0.54.
Turning to CTCGAAAGGTCGTGATCAGGTGAGTATACCAAAC, the PBM binding z-score was 3.22.
Next, CCGACTGGGGCAGAAAGTTTACCATACCATCCGG: 0.484.
The sequence GTACCAAGGTGAATAGGTCGGTGATGAGTAGGCG registered a PBM binding z-score of 0.312.
Next, ACTCGGAGGAAAAAGGTCAGAGCTACGCCAGTGA: 2.07; CCTACTTGGCCATTCAGAGGTCATTGATCATATG: 4.04.

The record behind these values is the supplement of paper PMC6555819.
